Consider eleven compounds from ChEMBL document CHEMBL3988442, “University of Dundee, Small-Polar-MMV Screening Library” (2021).

Set-up in all cases: scale not given: direction of the effect not stated beside the values
For experiment [1], the target named is Protein translocase subunit SecA (Escherichia coli (strain K12)) (UniProt P10408). The experiment can be described thus: Assay to Identify E. coli SecA ATPase Inhibitors. The class given is functional. Conditions: 30 µM.
The target in experiment [2] is T1, Ubiquitin-activating enzyme e1, putative (Leishmania donovani (strain BPK282A1)) (UniProt E9BSI1).
T1 sequence (whole entry): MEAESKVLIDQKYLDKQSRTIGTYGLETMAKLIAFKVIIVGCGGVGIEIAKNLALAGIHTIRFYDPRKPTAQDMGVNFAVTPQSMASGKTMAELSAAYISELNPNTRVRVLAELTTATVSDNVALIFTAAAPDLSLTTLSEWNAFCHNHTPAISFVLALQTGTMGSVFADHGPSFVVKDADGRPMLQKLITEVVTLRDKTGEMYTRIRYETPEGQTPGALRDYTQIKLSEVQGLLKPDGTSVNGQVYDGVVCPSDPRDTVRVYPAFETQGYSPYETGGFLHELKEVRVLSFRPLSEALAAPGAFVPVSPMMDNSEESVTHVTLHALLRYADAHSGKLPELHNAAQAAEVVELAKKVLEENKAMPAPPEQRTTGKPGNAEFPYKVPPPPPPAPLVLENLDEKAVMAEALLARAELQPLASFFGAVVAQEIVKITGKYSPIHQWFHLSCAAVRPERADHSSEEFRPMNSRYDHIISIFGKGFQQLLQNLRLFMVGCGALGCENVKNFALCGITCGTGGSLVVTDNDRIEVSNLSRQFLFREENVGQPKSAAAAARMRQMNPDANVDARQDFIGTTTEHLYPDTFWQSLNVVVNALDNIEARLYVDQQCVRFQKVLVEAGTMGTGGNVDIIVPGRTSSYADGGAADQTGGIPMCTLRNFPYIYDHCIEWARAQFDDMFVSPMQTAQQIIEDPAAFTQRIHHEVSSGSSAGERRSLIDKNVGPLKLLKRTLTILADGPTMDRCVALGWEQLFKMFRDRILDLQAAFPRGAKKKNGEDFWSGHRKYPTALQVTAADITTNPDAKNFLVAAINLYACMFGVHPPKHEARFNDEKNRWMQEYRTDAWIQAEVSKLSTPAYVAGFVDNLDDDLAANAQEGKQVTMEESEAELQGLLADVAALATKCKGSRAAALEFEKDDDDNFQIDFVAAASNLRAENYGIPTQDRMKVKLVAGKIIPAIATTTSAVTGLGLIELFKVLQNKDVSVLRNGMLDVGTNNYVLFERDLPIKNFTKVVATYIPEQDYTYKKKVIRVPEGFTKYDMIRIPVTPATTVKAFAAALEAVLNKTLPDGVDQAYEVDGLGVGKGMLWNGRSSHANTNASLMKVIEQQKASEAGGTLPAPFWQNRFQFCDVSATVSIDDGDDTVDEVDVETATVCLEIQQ
The experiment can be described thus: Leishmania donovani Ubiquitin Activating Enzyme (LdE1). Conditions: 30 µM. Type of experiment: functional.

Experiment [3] deals with AMP-activated protein kinase, AMPK (Homo sapiens) (UniProt P54646+O43741+P54619+Q9UGJ0+Q9Y478+Q13131+Q9UGI9). The experiment can be described thus: AMP-dependent Kinase enzyme assay. An in vitro enzyme assay that detects ADP turnover that is directly proportional to AMPK activity. This uses naive AMPK that is activated during the assay with MK-8722. Type of experiment: functional. Particulars: 30 µM.

Experiment [4] deals with Sialic acid-binding Ig-like lectin 9 (Homo sapiens) (UniProt Q9Y336). The experiment can be described thus: Hs-Siglec9 ALPHAscreen SOP 20170721. Particulars: 10 µM. A general note: In Alpha technology, singlet oxygen from a donor bead excites a nearby acceptor bead.
The subject of another experiment is Trypanosoma cruzi. The experiment can be described thus: Trypanosoma cruzi phosphomannomutase and mannose-1-phosphate guanylyltransferase assay. The class given is functional. Particulars: 10 µM.
Experiment [5] concerns the target T2, Arginase-2, mitochondrial (Homo sapiens) (UniProt P78540).
T2 sequence (whole entry): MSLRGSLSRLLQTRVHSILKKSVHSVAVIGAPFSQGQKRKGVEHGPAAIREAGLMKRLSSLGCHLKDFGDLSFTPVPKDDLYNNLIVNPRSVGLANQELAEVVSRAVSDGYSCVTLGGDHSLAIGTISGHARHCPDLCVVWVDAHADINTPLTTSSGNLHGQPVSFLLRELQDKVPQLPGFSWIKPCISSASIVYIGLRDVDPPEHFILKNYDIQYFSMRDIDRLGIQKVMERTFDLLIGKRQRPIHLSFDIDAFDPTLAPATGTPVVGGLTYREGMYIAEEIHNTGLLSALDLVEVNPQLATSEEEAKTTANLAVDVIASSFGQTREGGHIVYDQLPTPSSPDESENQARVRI
The experiment can be described thus: in vitro enzyme assay to detect the production of urea directly proportional to the activity of Arginase II. Note: in the data most compounds retested in dose-response had high values. Particulars: 33.3 µM. The class given is functional.

Experiment [6] addresses T3, Proteasome subunit beta (Trypanosoma cruzi) (UniProt O96673).
T3 sequence (whole entry): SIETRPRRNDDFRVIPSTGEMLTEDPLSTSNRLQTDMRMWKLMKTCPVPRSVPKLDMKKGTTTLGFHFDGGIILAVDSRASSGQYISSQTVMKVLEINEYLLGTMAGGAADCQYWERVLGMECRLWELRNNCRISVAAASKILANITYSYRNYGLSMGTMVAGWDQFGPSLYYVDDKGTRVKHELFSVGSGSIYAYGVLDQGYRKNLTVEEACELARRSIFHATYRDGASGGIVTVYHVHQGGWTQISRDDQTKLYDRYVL
The experiment can be described thus: Trypanosoma cruzi proteasome chymotrypsin-like activity (TcProtChymo) assay. Note: in the data most compounds retested in dose-response had high values. Type of experiment: functional. Particulars: 9.37 µM.

The species named for a further experiment is Homo sapiens. The experiment can be described thus: To identify inhibition of the IFN signalling (Jak-Stat) pathway via expression of an eGFP reporter gene under the control of an IFN-stimulated response element (ISRE) containing MxA promoter. The class given is functional. Conditions: 30 µM. A general note: Reporter assays use an easily measured gene product as a stand-in for the process of interest.

Experiment [7] deals with T4, Tyrosyl-tRNA synthetase, putative (Trypanosoma cruzi (strain CL Brener)) (UniProt Q4DSP6).
T4 sequence (whole entry): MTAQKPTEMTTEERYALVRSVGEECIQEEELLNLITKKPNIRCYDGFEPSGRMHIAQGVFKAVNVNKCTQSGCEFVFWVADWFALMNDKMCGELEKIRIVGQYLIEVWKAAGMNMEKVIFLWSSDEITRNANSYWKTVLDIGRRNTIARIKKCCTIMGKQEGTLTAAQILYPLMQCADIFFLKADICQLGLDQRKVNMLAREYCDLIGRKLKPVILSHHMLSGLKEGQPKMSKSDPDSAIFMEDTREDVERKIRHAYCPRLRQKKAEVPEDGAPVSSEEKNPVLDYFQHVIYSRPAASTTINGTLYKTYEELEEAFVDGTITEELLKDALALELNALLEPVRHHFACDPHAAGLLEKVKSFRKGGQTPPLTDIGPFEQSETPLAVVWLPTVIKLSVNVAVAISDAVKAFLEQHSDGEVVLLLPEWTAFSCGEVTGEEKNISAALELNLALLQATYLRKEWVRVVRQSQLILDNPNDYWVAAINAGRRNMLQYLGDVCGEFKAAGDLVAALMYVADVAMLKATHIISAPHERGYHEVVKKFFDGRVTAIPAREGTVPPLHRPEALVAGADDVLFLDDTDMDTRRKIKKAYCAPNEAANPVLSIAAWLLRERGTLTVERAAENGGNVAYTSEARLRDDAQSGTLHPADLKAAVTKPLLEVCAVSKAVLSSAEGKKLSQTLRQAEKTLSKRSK
The experiment can be described thus: Trypanosoma cruzi tyrosyl tRNA synthetase (TcYRS) _High Tyrosine SOP. Note: in the data most compounds retested in dose-response had high values. The class given is functional. Particulars: 30 µM.

For experiment [8], the target named is T4, Tyrosyl-tRNA synthetase, putative (Trypanosoma cruzi (strain CL Brener)). The experiment can be described thus: Trypanosoma cruzi tyrosyl tRNA synthetase (TcYRS) SOP. Type of experiment: functional. Conditions: 30 µM.
The target of experiment [9] is Chromo domain-containing protein 1 (Saccharomyces cerevisiae (strain ATCC 204508 / S288c) (Baker's yeast)) (UniProt P32657). The experiment can be described thus: ScCHD-1 Enzyme Inhibition Assay. Note: in the data most compounds retested in dose-response had high values. The class given is functional. Conditions: 30 µM.

For some of these results: Entries with a potency or affinity are not part of this list.

Chromo domain-containing protein 1 (Saccharomyces cerevisiae (strain ATCC 204508 / S288c) (Baker's yeast)), sequence (P32657 whole entry, the tested form may be a part): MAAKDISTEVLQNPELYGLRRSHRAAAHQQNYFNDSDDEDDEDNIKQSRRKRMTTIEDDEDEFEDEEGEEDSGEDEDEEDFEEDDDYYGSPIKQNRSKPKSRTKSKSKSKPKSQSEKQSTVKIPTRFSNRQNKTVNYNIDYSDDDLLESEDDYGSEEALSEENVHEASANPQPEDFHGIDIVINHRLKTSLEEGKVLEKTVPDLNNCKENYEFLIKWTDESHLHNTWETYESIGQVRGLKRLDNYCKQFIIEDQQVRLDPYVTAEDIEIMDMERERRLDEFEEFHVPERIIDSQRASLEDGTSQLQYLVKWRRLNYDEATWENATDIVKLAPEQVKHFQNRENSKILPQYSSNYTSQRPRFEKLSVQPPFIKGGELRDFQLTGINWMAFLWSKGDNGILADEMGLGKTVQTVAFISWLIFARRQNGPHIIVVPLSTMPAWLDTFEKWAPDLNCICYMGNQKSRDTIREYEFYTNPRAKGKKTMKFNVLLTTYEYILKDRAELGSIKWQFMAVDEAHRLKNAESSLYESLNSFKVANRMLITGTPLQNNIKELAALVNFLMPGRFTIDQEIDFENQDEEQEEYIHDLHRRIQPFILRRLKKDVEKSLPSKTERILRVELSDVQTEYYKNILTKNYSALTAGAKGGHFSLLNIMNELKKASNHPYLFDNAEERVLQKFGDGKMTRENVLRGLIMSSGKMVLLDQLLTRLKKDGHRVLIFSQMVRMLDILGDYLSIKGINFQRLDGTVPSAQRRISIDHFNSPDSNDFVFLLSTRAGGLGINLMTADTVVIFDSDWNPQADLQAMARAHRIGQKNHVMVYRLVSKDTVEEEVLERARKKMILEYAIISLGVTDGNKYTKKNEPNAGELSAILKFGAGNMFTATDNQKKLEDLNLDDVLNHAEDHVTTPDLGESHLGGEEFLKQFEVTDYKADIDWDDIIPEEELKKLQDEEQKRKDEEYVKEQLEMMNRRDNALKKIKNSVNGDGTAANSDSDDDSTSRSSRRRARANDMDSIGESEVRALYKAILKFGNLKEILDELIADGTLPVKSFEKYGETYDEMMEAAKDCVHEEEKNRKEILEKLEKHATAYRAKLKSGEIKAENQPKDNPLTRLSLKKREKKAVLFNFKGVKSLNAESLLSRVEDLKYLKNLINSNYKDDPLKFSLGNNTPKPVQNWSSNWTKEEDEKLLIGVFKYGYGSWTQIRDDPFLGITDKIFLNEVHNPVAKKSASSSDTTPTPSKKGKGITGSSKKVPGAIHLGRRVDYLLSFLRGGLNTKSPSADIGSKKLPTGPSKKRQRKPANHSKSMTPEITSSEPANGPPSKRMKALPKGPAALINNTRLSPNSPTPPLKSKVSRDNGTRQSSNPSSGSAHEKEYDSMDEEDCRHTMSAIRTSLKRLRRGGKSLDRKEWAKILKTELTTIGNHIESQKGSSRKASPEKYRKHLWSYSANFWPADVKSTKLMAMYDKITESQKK
Sialic acid-binding Ig-like lectin 9 (Homo sapiens), sequence (Q9Y336 whole entry): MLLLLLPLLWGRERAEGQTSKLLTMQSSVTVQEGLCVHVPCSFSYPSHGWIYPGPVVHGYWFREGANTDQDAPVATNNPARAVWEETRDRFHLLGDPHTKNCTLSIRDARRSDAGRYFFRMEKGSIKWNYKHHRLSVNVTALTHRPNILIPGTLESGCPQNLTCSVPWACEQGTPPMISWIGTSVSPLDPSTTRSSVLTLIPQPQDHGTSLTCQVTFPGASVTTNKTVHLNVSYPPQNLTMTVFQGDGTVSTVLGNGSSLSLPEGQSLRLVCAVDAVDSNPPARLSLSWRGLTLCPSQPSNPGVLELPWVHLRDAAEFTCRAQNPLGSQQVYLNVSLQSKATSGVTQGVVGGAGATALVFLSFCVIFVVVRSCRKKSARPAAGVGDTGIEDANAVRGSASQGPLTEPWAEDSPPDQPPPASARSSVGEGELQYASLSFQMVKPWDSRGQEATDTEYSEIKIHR
Protein translocase subunit SecA (Escherichia coli (strain K12)), sequence (P10408 whole entry): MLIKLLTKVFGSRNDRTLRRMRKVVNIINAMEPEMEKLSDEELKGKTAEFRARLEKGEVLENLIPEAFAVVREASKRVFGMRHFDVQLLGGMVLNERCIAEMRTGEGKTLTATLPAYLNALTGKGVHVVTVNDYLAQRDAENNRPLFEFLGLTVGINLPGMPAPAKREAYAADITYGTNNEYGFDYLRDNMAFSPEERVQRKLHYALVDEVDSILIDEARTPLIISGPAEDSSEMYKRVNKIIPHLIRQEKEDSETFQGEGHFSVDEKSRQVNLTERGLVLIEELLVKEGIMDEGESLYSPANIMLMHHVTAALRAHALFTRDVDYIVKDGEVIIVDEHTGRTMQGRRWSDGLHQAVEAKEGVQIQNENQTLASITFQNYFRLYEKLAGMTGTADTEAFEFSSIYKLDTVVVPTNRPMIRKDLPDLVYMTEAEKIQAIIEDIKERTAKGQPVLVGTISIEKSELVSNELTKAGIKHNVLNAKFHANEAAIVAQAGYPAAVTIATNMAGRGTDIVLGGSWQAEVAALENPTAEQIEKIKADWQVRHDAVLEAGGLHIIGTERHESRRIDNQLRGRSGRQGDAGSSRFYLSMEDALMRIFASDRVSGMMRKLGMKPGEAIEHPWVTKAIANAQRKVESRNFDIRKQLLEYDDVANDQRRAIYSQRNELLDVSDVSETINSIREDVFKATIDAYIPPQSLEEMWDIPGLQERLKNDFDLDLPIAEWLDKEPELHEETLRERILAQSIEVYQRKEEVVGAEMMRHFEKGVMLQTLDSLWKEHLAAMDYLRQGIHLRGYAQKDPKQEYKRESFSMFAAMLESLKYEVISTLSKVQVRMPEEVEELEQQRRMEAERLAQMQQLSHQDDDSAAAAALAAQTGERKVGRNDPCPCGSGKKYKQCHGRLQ

With `Cc1ccc(S(=O)(=O)N2C[C@H]3C[C@H](NC(=O)c4ccnn4C)[C@H]3C2)cc1`, the Percent Effect in experiment [1] is -1.89%; in experiment [2], -6.76%; in experiment [3], 9.6%; in experiment [4], 1.27%; in the experiment with Trypanosoma cruzi it was -0.988%; in experiment [5], -3.02%. Further, the Percent Effect in experiment [6] was -3.28%; in the experiment filed under Homo sapiens, 84.1%; in [7], 2.15%; in experiment [8], 3.9%; in [9], 14%.
On to `O=C(N[C@@H]1CN(Cc2cccs2)[C@@H]2CCCO[C@@H]21)C1CC1`, for which the Percent Effect was 2.58% in experiment [1]; 8% in experiment [2]; 2.54% in [3]; 23.2% in experiment [4]; -7.34% in the experiment on Trypanosoma cruzi; -53.6% in experiment [5]. In addition, the Percent Effect is 13.3% in experiment [6]; 1.32% in the experiment listed under Homo sapiens; 2.08% in experiment [7]; 20% in [8]; -6.29% in [9].
Regarding `Cc1ccc(CN2CCn3cc(CN(C)Cc4ccco4)nc3C2)o1`, the Percent Effect is -4.77% in experiment [1]; 15.6% in [2]; -9.82% in [3]; 2.5% in experiment [4]; 7.2% in the experiment with Trypanosoma cruzi; -9.68% in [5]. The Percent Effect in [6] is 16.2%; in the experiment filed under Homo sapiens, 7.34%; in experiment [7] it was 4.23%; in experiment [8] it was 11.5%; in experiment [9] it was -10.4%.
Turning to `Cc1cc(C)c2nc(CN3CCCC(c4cc[nH]n4)C3)cc(O)c2c1` (stereo unspecified), the Percent Effect in experiment [1] is -1.83%; in experiment [2], 0%; in [3], 3.31%; in experiment [4] it was -3.01%; in the experiment with Trypanosoma cruzi, -3.28%; in experiment [5], 0%. Moreover, the Percent Effect is 8.62% in experiment [6]; 23.3% in the experiment listed under Homo sapiens; 3.7% in [7]; 14.6% in experiment [8]; -5.03% in [9].
As to `COC(=O)c1ccc(N2CCN(C(=O)c3cnn(C)c3)C(C)C2)cc1` (stereo unspecified), the Percent Effect in [1] was -5.55%; in experiment [2], 17.7%; in [3] it was -10.6%; in [4] it was 11.1%; with Trypanosoma cruzi, 6.14%; in experiment [5], -1.52%. Further, the Percent Effect in experiment [6] is 11.9%; in the experiment filed under Homo sapiens it was 9.04%; in experiment [7], 2.46%; in experiment [8], 13.9%; in [9], -12.4%.
With `CN1CCc2onc(CNc3ncccn3)c2C1`, the Percent Effect in experiment [1] is -7.63%; in experiment [2] it was 2.67%; in [3], 0.141%; in experiment [4] it was -6.27%; with Trypanosoma cruzi it was -7.53%; in experiment [5], -53.9%. Besides, the Percent Effect was 3.25% in experiment [6]; 3.62% in the experiment listed under Homo sapiens; 0% in experiment [7]; 5% in experiment [8]; -6.01% in experiment [9].
`Cc1nc(NC(=O)CNC(=O)c2c(F)cccc2Cl)n[nH]1`: the Percent Effect in experiment [1] was -5.26%; in experiment [2], 13.2%; in [3], 2.15%; in experiment [4], 2.44%; in the experiment with Trypanosoma cruzi it was 3.21%; in experiment [5], -3.55%. Moreover, the Percent Effect in experiment [6] is 9.11%; in the experiment filed under Homo sapiens, 3.8%; in experiment [7], 1.06%; in experiment [8], 7.79%; in [9], -1.65%.
With `CCOC1CCCN(C(=O)NCCc2ccn(-c3ccccc3)n2)C1` (stereo unspecified), the Percent Effect in [1] is -2.03%; in experiment [2] it was 20.8%; in experiment [3] it was -1.06%; in [4] it was -7.16%; with Trypanosoma cruzi, -0.49%; in experiment [5], -2.74%. Also, the Percent Effect is 12.1% in experiment [6]; 0.938% in the experiment listed under Homo sapiens; 5.71% in experiment [7]; 18.8% in [8]; -17.1% in [9].
`Cc1cccc(CS(=O)(=O)CC(=O)NCCCOC(C)C)c1`: the Percent Effect in experiment [1] is -4.74%; in experiment [2], 18.2%; in [3] it was -13.1%; in experiment [4] it was 5.88%; with Trypanosoma cruzi, 9.74%; in experiment [5], 3.92%. The Percent Effect is 4.05% in experiment [6]; 23.9% in the experiment filed under Homo sapiens; 7.77% in [7]; 24.4% in experiment [8]; -10.7% in experiment [9].
As to `COc1ncccc1CNc1cc(N2CCCC2CO)ncn1` (stereo unspecified), the Percent Effect in [1] is -1.73%; in experiment [2], 2.6%; in experiment [3], -6.5%; in experiment [4] it was 5.75%; in the experiment with Trypanosoma cruzi it was 3.75%; in [5], -8.54%. Besides, the Percent Effect is 13.3% in experiment [6]; 20.9% in the experiment listed under Homo sapiens; 3.88% in experiment [7]; 12.2% in experiment [8]; -10.4% in [9].
Regarding `CC(C)NC(=O)[C@H]1C[C@@H]2[C@@H](C1)OCCN2Cc1cnn(C)c1`, the Percent Effect is -3.53% in experiment [1]; 0% in experiment [2]; 4.75% in experiment [3]; 2.29% in experiment [4]; -5.6% in the experiment on Trypanosoma cruzi; -50% in [5]. Also, the Percent Effect was 4.44% in experiment [6]; -6.54% in the experiment filed under Homo sapiens; 3.12% in experiment [7]; 10% in experiment [8]; -4.52% in experiment [9].
